For 94 compounds, survival results are on record in PubChem BioAssay AID463173 (ICCB-Longwood Screening Facility, Harvard Medical School, 2010).

In all, about 52,000 compounds went through this assay and about 4,300 (8.3%) were called active. The sample as a whole holds a higher share of actives than the screen did. Values without a mark were called inactive. Cut-off read from the data, not from the text of the source: active = survival mostly below about 52% (no sharp cut-off); inactive = mostly above about 56%.

This test has as its system DeltatarO mutant. The experiment in a line: growth inhibition of S. aureus wild type versus tarO mutant, primary screen, teichoic acid synthesis inhibitors, RN4220, OD600 (AID 463173). The conditions noted are these: OD600, 18 h, stronger effect = lower value, screened at 18.75 µg/mL (by protocol).
As to `COc1ccccc1C(=O)Nc1cc(-c2cccc(Br)c2)nn1-c1ccccc1`, the survival is 115%.
For `O=C(NC1CC(=O)N(c2ccc(F)cc2)C1)c1ccc2c(c1)OCO2` (centres undefined) the value was 75%; for `CCc1ccc(-c2nc(CN3CCCC(C(=O)N4CCN(c5cc(Cl)ccc5C)CC4)C3)c(C)o2)cc1` (centres undefined), 70%; for `Cc1ccc(Cl)cc1N1CCN(C(=O)c2ccc(CS(=O)(=O)c3ccccc3C)o2)CC1`, 50%.
The value for `Cc1ccc(C(=O)C2=C(O)C(=O)N(CCc3ccccc3)C2c2ccncc2)o1` (centres undefined) was 103%; that for `Cc1cccc(NC(=O)Cn2nc(C)c3nn(-c4ccc(Cl)cc4)c(C)c3c2=O)c1C` was 94%.
The value for `CCOc1ccc(C(=O)OCc2cc(=O)n3nc(C4CC4)sc3n2)cc1` was 80%.
For `CCc1nn2c(-c3ccccc3OC)ccnc2c1-c1ccccc1`, the survival was 0% (active).
Take `COc1ccc(NC(=O)Cn2nc(C)c3nn(-c4ccc(Cl)cc4)c(C)c3c2=O)cc1`: the survival was 85%.
The value for `COc1cccc(NC(=O)c2ccc(CNS(=O)(=O)c3ccc4c(c3)C(C)(C)C(=O)N4C)cc2)c1` was 51%; that for `CCN(c1cccc(C)c1)S(=O)(=O)c1cc(Br)cc2c1N(C(C)=O)C(C)C2` (centres undefined) was 51% (active); that for `CCOC(=O)c1cnc2ccccc2c1NCC(C)O` (centres undefined) was 89%.
For `CN(Cc1ccccc1)C(=O)C1CCN(S(C)(=O)=O)CC1` the value was 80%.
The value for `CCCN1C(C(=O)c2ccccc2)=C(OC(=O)c2ccc(OC)cc2)c2ccccc2S1(=O)=O` was 56%; that for `Cc1ccc2c(CNCCc3ccc(Cl)cc3)c(C(=O)O)n(Cc3ccc(F)cc3)c2c1` was 8% (active); that for `O=S(=O)(c1ccc(Cl)cc1)c1nc(-c2cccs2)oc1SCc1ccc(F)cc1` was 67%.
As for `CCN(CC)CCn1c(=N)n(CC(O)COc2ccccc2C)c2ccccc21` (centres undefined), the survival is 80%.
The value for `CCOC(=O)c1cccc(-n2nnc3c(sc4nc(C)c(Br)c(C)c43)c2=O)c1` was 92%.
As to `COc1ccc(NC(=O)CSc2ccc3nc(-c4ccccc4)cn3n2)cc1OC`, the survival was 113%.
For `Cc1oc(-c2ccccc2F)nc1CSCC(=O)NCCc1ccccc1` the value was 94%; for `O=C(Cn1c(=O)n(CCCS(=O)(=O)C2CCCCC2)c(=O)c2ccccc21)Nc1ccccc1C(F)(F)F`, 91%.
The value for `Cn1c(=O)oc2cc(S(=O)(=O)N3CCC(C(=O)NCc4ccccc4Cl)CC3)ccc21` was 125%; that for `Cc1ccc(NC(=O)Cn2c(=O)oc3cc(S(=O)(=O)N4CCCCCC4)ccc32)cc1Cl` was 93%; that for `Cc1ccc(CNC(=O)c2ccc3c(c2)CCN3S(=O)(=O)c2ccccc2)cc1` was 37% (active).
For `CCOc1ccccc1NC(=O)c1c(NC(=O)C(C)Oc2ccc(Cl)cc2)sc2c1CCCCC2` (centres undefined) the value was 83%; for `N#Cc1c[nH]n2c(NC3CCCC3)c(-c3cccc(Br)c3)nc12`, 45%; for `O=C(Nc1c2c(nn1-c1ccc(Cl)cc1)CS(=O)(=O)C2)c1cccc(Cl)c1`, 71%.
Regarding `CNc1ccc(-c2nc(-c3ccncc3)no2)cc1[N+](=O)[O-]`, the survival is 108%.
The value for `Cc1ccc(C(=O)Nc2nnc(S(=O)(=O)N3c4ccccc4CC3C)s2)cc1` (centres undefined) was 30% (active).
For `CCOc1ccc(OCC)c(Nc2nc3ccc(Cl)cc3n3cnnc23)c1` the value was 65%; for `Cc1ccc(NC(=O)N(Cc2cn(C)c3ccccc23)C2CCCCC2)cc1C`, -13% (active).
For `Cc1cc(C)c2c(=O)[nH]c(SCC(=O)NCCc3ccccc3)nc2n1`, the survival is 61%.
For `COc1cc2nc(NCc3ccccc3)n3nc(-c4ccccc4)nc3c2cc1OC` the value was 47% (active); for `Fc1ccc2[nH]c(-c3cccs3)cc2c1`, 54%.
As for `CCc1ccc2c(c1)NC(c1ccc(C)cc1)=NC(c1cccs1)=N2`, the survival is 68%.
Consider `Cc1ccc(C(=O)CC2(O)C(=O)N(CCc3ccccc3)c3ccc(Cl)cc32)cc1` (centres undefined), for which the survival is 17% (active).
The value for `COc1ccc2c(c1)-c1nc(NC(=O)c3ccccc3F)sc1CC2` was 2% (active); that for `COc1ccc(NC(=O)C(C)n2nc(-c3cc(C)ccc3C)c3c(c2=O)CCCC3)cc1` (centres undefined) was 38% (active); that for `CCOC(=O)c1c(C)oc2nc(C)nc(NCC3CCN(Cc4ccccc4C)CC3)c12` was 86%.
The value for `NC(=O)Cn1cc(F)c(=O)[nH]c1=O` was 87%; that for `CCc1ccc(-n2c(=O)c3ccc(C(=O)NCCc4ccccc4)cc3n(CC(N)=O)c2=O)cc1` was 86%; that for `CCC(C(=O)Nc1ccc(C(=O)OC)cc1)n1nc(-c2ccc(C)c(C)c2)ccc1=O` (centres undefined) was 86%.
The value for `CCOC(=O)c1c(C)oc2nc(C)nc(Nc3ccc(CC)cc3)c12` was 115%; that for `Cc1nn2c(=O)cc(COc3ccc(/C=C(\C#N)C(=O)Nc4ccc(F)cc4)cc3)nc2s1` was 58%.
On to `Cn1c(-c2ccc3c(c2)OCO3)cnc1NCc1cc(Cl)ccc1O`, for which the survival is 70%.
For `CCOC(=O)c1c(S(=O)(=O)N2CCCC(C(=O)Nc3cc(C)ccc3OC)C2)c(C)n(C)c1C` (centres undefined) the value was 75%.
With `CC(CNC(=O)c1sc2ncccc2c1-n1cccc1)c1ccccc1` (centres undefined), the survival was 102%.
The value for `COCCNc1oc(-c2ccc(OC)cc2)nc1C#N` was 54%; that for `COc1ccc2c(Sc3ccc(C)cc3)c(C(=O)NC(C)C)[nH]c2c1` was 86%; that for `CCN(CCCNC(=O)c1cc2c(=O)n(CC)c3ccccc3c2s1)c1ccccc1` was 47% (active).
For `COCCn1c(C)cc(O)c(C(c2ccccc2)N2CCN(C)CC2)c1=O` (centres undefined) the value was 95%; for `Cc1cc(NC(=O)C2C3C(=O)N(c4ccccc4Cl)C(C(=O)NC(C)(C)C)C34C=CC2(C)O4)no1` (centres undefined), 108%.
The value for `O=C(NCCn1ccc2ccccc21)c1ccc(Cl)cc1` was 87%; that for `Cc1ccc(C)c(Cn2c(=O)n(Cc3ccco3)c(=O)c3oc4ccccc4c32)c1` was 97%; that for `Cc1ccc2nc(NCc3ccccc3Cl)c3nnnn3c2c1` was 91%.
For `Cc1cc(C)c2c(=O)c3c(oc2c1)C(=O)N(Cc1ccc(F)cc1)C3c1cccc(O)c1` (centres undefined), the survival was 52% (active).
With `CCC(=O)N1CCc2cc(S(=O)(=O)NCCC(=O)NC(C)c3ccccc3)ccc21` (centres undefined), the survival was 85%.
The value for `CCOc1ccc(N2CC(c3nc4ccccc4n3Cc3cccc(Cl)c3)CC2=O)cc1` (centres undefined) was 37% (active).
For `CC(=O)Nc1cccc(NC(=O)CCn2cnc3cc(C)c(C)cc32)c1` the value was 62%.
For `COc1cccc(CNC(=O)Cn2c(=O)oc3cc(S(=O)(=O)N4CCCC4)ccc32)c1` the value was 122%; for `CCCCNC(=O)CCn1c(=O)c2cccn2c2cccnc21`, 103%.
On to `COc1ccc(CNC(=O)c2cc3cccc4c3n2CC(C)S4)c(OC)c1` (centres undefined), for which the survival was 122%.
The value for `O=C(Cn1ncc2c3ccccc3n(Cc3ccc(Cl)cc3)c2c1=O)N1CCCCCC1` was 84%; that for `CCOc1cccc(CC(=O)N2CCc3c([nH]c4ccccc34)C2c2ccc(SC)cc2)c1OCC` (centres undefined) was 107%.
In the case of `O=C(NCc1ccc(F)cc1Cl)c1ccc(CSCc2ccccc2Cl)o1`, the survival is 54%.
For `CC1CCN(S(=O)(=O)c2nnc(NC(=O)c3ccc(C(C)C)cc3)s2)CC1` the value was 62%; for `O=C(c1ccco1)N1CCN(C(c2ccccc2)c2nnnn2Cc2ccccc2)CC1` (centres undefined), 88%; for `Cc1ccc(NC(=O)c2c(C)oc3ccc(O)c(CN(C)Cc4ccccc4)c23)c(C)c1`, 73%.
The value for `COc1ccc(CNC(=O)c2cc3c(-c4ccccc4F)nn(C)c3s2)c(OC)c1` was 101%; that for `CC(C)NC(=O)c1nc2ccccc2s1` was 88%.
Consider `COc1cccc(Cc2nc3ccccc3nc2SCC(=O)Nc2cc(OC)ccc2OC)c1`, for which the survival is 47% (active).
For `COc1cccc(N2CC(NC(=O)c3ccco3)CC2=O)c1` (centres undefined) the value was 37% (active).
The value for `CCn1c(=O)n(CC)c2cc(N3CCCC3)c(NC(=O)Nc3cc(C)cc(C)c3)cc21` was 91%.
The value for `CCOc1cc(CNCCSc2nnnn2C)ccc1OCc1ccc(Cl)cc1Cl` was -6% (active); that for `CSc1ccc(C2c3c(oc4cc(C)cc(C)c4c3=O)C(=O)N2Cc2ccco2)cc1` (centres undefined) was 57%; that for `CCOC(=O)c1sc2ccccc2c1S(=O)(=O)Nc1ccc(N(C)C)cc1` was 126%.
As to `CC1CCCCN1C(=O)C1COc2ccccc2O1` (centres undefined), the survival is 65%.
Consider `CSc1ncc(Cl)c(C(=O)N(Cc2ccc(C)cc2)C2CCS(=O)(=O)C2)n1` (centres undefined), for which the survival is 88%.
For `O=C(Cn1nnc(-c2cccc(C(F)(F)F)c2)n1)NCc1ccc(F)cc1` the value was 77%; for `O=C(CCS(=O)(=O)c1cc(Br)cc2c1N(C(=O)C1CC1)CC2)NCc1ccccc1Cl`, 100%.
For `COc1ccccc1CN(Cc1ccco1)c1cnc(S(C)(=O)=O)nc1C(=O)Nc1cc(C)ccc1C` the value was 58%; for `CCCCN1CC(c2nc3ccccc3n2CCCCOc2ccc(C)c(C)c2)CC1=O` (centres undefined), 20% (active).
The value for `CC(C)NC(=O)C1CC(=O)N(c2ccc(Oc3ccccc3)cc2)C1` (centres undefined) was 87%.
For `COc1ccc2cc3cc(C(=O)N4CCN(c5cccc(C(F)(F)F)c5)CC4)sc3nc2c1`, the survival was 119%.
For `COc1ccc(OCCCn2c(=O)oc3ccc(C)cc32)cc1` the value was 39%; for `CCc1ccc(-c2nc3cc(NC(=O)c4ccc(F)cc4)ccc3o2)cc1`, 83%; for `O=C(c1cc2ccccc2oc1=O)N1CCN(c2ccc(Cl)cc2)CC1`, 66%.
Take `COc1ccc(-c2nn(-c3ccc(C)c(Cl)c3)c3c2cnc2cc(OC)c(OC)cc23)cc1`: the survival was 94%.
The value for `Cc1ccc(C(=O)c2oc3ccccc3c2NC(=O)C(C)Oc2ccccc2Cl)cc1` (centres undefined) was 40% (active).
For `Cc1ccc(NC(=O)CCCn2c(=O)c3cccn3c3ccccc32)cc1Cl` the value was 68%.
For `Cc1ccc2nc(-c3ccco3)c(Nc3ccc4c(c3)OCCO4)n2c1` the value was 67%; for `Cc1ccc(NC(=O)CSc2nc(C3CCCC3)nc3c2c(=O)n(C)c(=O)n3C)c(C)c1`, 73%; for `Cc1ccc(CN2CCCn3nc(C(=O)NCCc4ccc(Cl)cc4)cc3C2=O)cc1`, 71%.
As to `Cc1cc(NC(=O)c2ccc(F)cc2)ccc1-c1cc2ccccc2oc1=O`, the survival is 75%.
